# Measurements: PubChem BioAssay AID1159580 (chemical genetic matrix, 2015)
# “And” between values parts separate entries of the source, which are not always exact repeats. Equal entries are not always repeated. The campaign covered roughly 5,500 compounds. About 2,000 (36%) were called active. About 18% were inconclusive and are not listed. The list shows a part of the results. A number with no mark means an inactive call. Rule as the data show it: active = normalized growth mostly below about 0.91 (no sharp cut-off); inconclusive = no clear call, values can overlap the other calls; inactive = mostly above about 0.92.
# Assay: chemical genetic growth profiling, strain panel (AID 1159580);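 also: tested at 20 µM; growth read once vehicle control cultures reached saturation at 30 °C; 1 = growth at the plate median or of vehicle wells; lower values mean less growth of the strain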
# Conditions: S. cerevisiae deletion strains, growth OD
smiles,measurement,setting,value
O=c1cc(-c2ccccc2)oc2cc(O)c(O)c(O)c12,normalized growth,"locus YAL013W, strain DEP1, hits give low values",0.367 (active)
same,normalized growth,"locus YAL021C, strain ccr4, hits give low values",0.0818 (active)
same,normalized growth,"locus YAL026C, strain drs2, hits give low values",0.198 (active)
same,normalized growth,"locus YAL030W, strain snc1, hits give low values",0.562 (active)
same,normalized growth,"locus YBL061C, strain skt5, hits give low values",0.449 (active)
same,normalized growth,"locus YBR009C, strain hhf1, hits give low values",0.535 (active)
same,normalized growth,"locus YBR021W, strain FUR4, hits give low values",0.885
same,normalized growth,"locus YBR023C, strain chs3, hits give low values",0.279 (active)
same,normalized growth,"locus YBR171W, strain sec66, hits give low values",0.386 (active)
same,normalized growth,"locus YBR229C, strain ROT2, hits give low values",0.458 (active)
same,normalized growth,"locus YBR231C, strain swc5, hits give low values",0.29 (active)
same,normalized growth,"locus YBR279W, strain paf1, hits give low values",0.574 (active)
same,normalized growth,"locus YCL011C, strain gbp2, hits give low values",0.565 (active)
same,normalized growth,"locus YCL016C, strain dcc1, hits give low values",0.683 (active)
same,normalized growth,"locus YCL029C, strain bik1, hits give low values",0.174 (active)
same,normalized growth,"locus YCL069W, strain vba3, hits give low values",0.608 (active)
same,normalized growth,"locus YCR088W, strain abp1, hits give low values",0.604 (active)
same,normalized growth,"locus YDL005C, strain med2, hits give low values",0.636 (active)
same,normalized growth,"locus YDL035C, strain GPR1, hits give low values",0.402 (active)
same,normalized growth,"locus YDL040C, strain nat1, hits give low values",0.612 (active)
same,normalized growth,"locus YDL074C, strain BRE1, hits give low values",0.219 (active)
same,normalized growth,"locus YDL101C, strain DUN1, hits give low values",0.115 (active)
same,normalized growth,"locus YDL134C, strain PPH21, hits give low values",0.586 (active)
same,normalized growth,"locus YDL185W, strain tfp1, hits give low values",0.549 (active)
same,normalized growth,"locus YDL192W, strain arf1, hits give low values",0.512 (active)
same,normalized growth,"locus YDR001C, strain nth1, hits give low values",0.721 (active)
same,normalized growth,"locus YDR069C, strain doa4, hits give low values",0.127 (active)
same,normalized growth,"locus YDR101C, strain arx1, hits give low values",0.176 (active)
same,normalized growth,"locus YDR137W, strain rgp1, hits give low values",0.161 (active)
same,normalized growth,"locus YDR150W, strain NUM1, hits give low values",0.591 (active)
same,normalized growth,"locus YDR159W, strain sac3, hits give low values",0.148 (active)
same,normalized growth,"locus YDR162C, strain NBP2, hits give low values",0.224 (active)
same,normalized growth,"locus YDR195W, strain ref2",0.327 (active)
same,normalized growth,"locus YDR297W, strain sur2, hits give low values",0.445 (active)
same,normalized growth,"locus YDR318W, strain mcm21, hits give low values",0.589 (active)
same,normalized growth,"locus YDR334W, strain swr1, hits give low values",0.351 (active)
same,normalized growth,"locus YDR335W, strain msn5, hits give low values",0.138 (active)
same,normalized growth,"locus YDR388W, hits give low values",0.555 (active)
same,normalized growth,"locus YDR392W, strain spt3, hits give low values",0.562 (active)
same,normalized growth,"locus YDR502C, strain sam2, hits give low values",0.214 (active)
same,normalized growth,"locus YEL003W, strain gim4, hits give low values",0.291 (active)
same,normalized growth,"locus YEL037C, strain rad23, hits give low values",0.407 (active)
same,normalized growth,"locus YEL061C, strain CIN8 (second series), hits give low values",0.695 (active)
same,normalized growth,"locus YEL061C, strain CIN8, hits give low values",0.496 (active)
same,normalized growth,"locus YER015W, strain faa2, hits give low values",0.287 (active)
same,normalized growth,"locus YER016W, strain bim1, hits give low values",0.736 (active)
same,normalized growth,"locus YER110C, hits give low values",0.851 (active)
same,normalized growth,"locus YER111C, strain swi4, hits give low values",0.113 (active)
same,normalized growth,"locus YER155C, strain BEM2 (second series), hits give low values",0.338 (active)
same,normalized growth,"locus YER155C, strain BEM2, hits give low values",0.449 (active)
same,normalized growth,"locus YER167W, strain BCK2, hits give low values",0.573 (active)
same,normalized growth,"locus YFR010W, strain ubp6, hits give low values",0.218 (active)
same,normalized growth,"locus YGL078C, strain dbp3, hits give low values",0.84 (active)
same,normalized growth,"locus YGL086W, strain mad1, hits give low values",0.636 (active)
same,normalized growth,"locus YGL167C, strain pmr1, hits give low values",0.396 (active)
same,normalized growth,"locus YGL173C, strain kem1, hits give low values",0.23 (active)
same,normalized growth,"locus YGL227W, strain vid30, hits give low values",0.677 (active)
same,normalized growth,"locus YGL240W, strain doc1, hits give low values",0.657 (active)
same,normalized growth,"locus YGL248W, strain PDE1, hits give low values",0.561 (active)
same,normalized growth,"locus YGL253W, strain hxk2, hits give low values",0.485 (active)
same,normalized growth,"locus YGR078C, strain PAC10, hits give low values",0.536 (active)
same,normalized growth,"locus YGR135W, strain pre9, hits give low values",0.443 (active)
same,normalized growth,"locus YGR229C, strain SMI1, hits give low values",0.107 (active)
same,normalized growth,"locus YGR252W, strain gcn5, hits give low values",0.576 (active)
same,normalized growth,"locus YHR013C, strain ard1, hits give low values",0.504 (active)
same,normalized growth,"locus YHR027C, strain rpn1, hits give low values",0.295 (active)
same,normalized growth,"locus YHR030C, strain SLT2, hits give low values",0.304 (active) and 0.677 (active)
same,normalized growth,"locus YHR079C, strain IRE1 (second series), hits give low values",0.139 (active)
same,normalized growth,"locus YHR079C, strain IRE1, hits give low values",0.612 (active)
same,normalized growth,"locus YHR094C, strain hxt1, hits give low values",0.699 (active)
same,normalized growth,"locus YHR129C, strain ARP1, hits give low values",0.531 (active)
same,normalized growth,"locus YHR142W, strain chs7, hits give low values",0.285 (active)
same,normalized growth,"locus YHR200W, strain rpn10, hits give low values",0.604 (active)
same,normalized growth,"locus YIL066C, strain RNR3, hits give low values",0.425 (active)
same,normalized growth,"locus YIL073C, strain SPO22, hits give low values",0.381 (active)
same,normalized growth,"locus YIL125W, strain kgd1, hits give low values",0.808 (active)
same,normalized growth,"locus YIR030C, strain dcg1, hits give low values",0.359 (active)
same,normalized growth,"locus YJL092W, strain hpr5, hits give low values",0.531 (active)
same,normalized growth,"locus YJL095W, strain BCK1 (second series), hits give low values",0.218 (active)
same,normalized growth,"locus YJL095W, strain BCK1, hits give low values",0.0738 (active) and 0.684 (active)
same,normalized growth,"locus YJL115W, strain asf1, hits give low values",0.648 (active)
same,normalized growth,"locus YJL129C, strain trk1, hits give low values",0.312 (active)
same,normalized growth,"locus YJL134W, strain LCB3, hits give low values",0.588 (active)
same,normalized growth,"locus YJL154C, strain vps35, hits give low values",0.68 (active)
same,normalized growth,"locus YJL164C, strain tpk1, hits give low values",0.347 (active)
same,normalized growth,"locus YJL166W, strain qcr8, hits give low values",0.437 (active)
same,normalized growth,"locus YJL168C, strain set2, hits give low values",0.808 (active)
same,normalized growth,"locus YJL187C, strain SWE1 (second series), hits give low values",0.106 (active)
same,normalized growth,"locus YJR043C, strain POL32, hits give low values",0.288 (active)
same,normalized growth,"locus YJR066W, strain TOR1, hits give low values",0.68 (active)
same,normalized growth,"locus YJR075W, strain HOC1, hits give low values",0.558 (active)
